Screening results deposited in PubChem by several laboratories.
In the library only some 3.5% were active in any assay of this set; here they are far more common.
Mac1 fbg enh – enhancers of CD11b/CD18 adhesion to fibrinogen, primary screen, K562 cells, luminescence | Integrin beta-2 (Homo sapiens) + Integrin alpha-M (Homo sapiens), P05107+P11215 | ATPlite luminescence | activation, % at 10 µM | 0.07% of 93,000 active | AID 1499, 2009;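 active means 10 µM primary screen giving 50% or more activity, confirmed by 40% or more on retest at that dose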
FAK blocker – FAK kinase inhibitors, primary screen, biochemical | inhibition, %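 (tested at 7 µM)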 | biochemical FAK kinase activity assay | 0.84% of 97,000 active | AID 727, 2007; in the data active means inhibition above about 19%;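 further: 0% = DMSO and 100% = reference compound high control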
ERa SRC1 inh – ERα–SRC-1 coactivator interaction inhibitors, primary screen, biochemical, TR-FRET, ERα LBD, estradiol-bound; TR-FRET ER-alpha LBD / SRC-1 peptide; inhibition, % at 25.6 µM; 1.7% of 86,000 active; AID 629, 2007; in the data active means inhibition above about 50%;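 further: 0% = receptor plus peptide control and 100% = peptide only without receptor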
CD11b adhes inh – inhibitors of CD11b/CD18 adhesion to fibrinogen, primary screen, K562 cells, luminescence; Integrin beta-2 (Homo sapiens) + Integrin alpha-M (Homo sapiens), P05107+P11215; ATPlite luminescence; Mn2+ added to activate the integrin; inhibition, % at 10 µM; 0.54% of 93,000 active; AID 1497, 2009;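 active means primary inhibition of 50% or more at 10 µM, then 40% or more on retest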
ERa coact pot – enhancers of ERα–SRC-1 coactivator binding, primary screen, biochemical, TR-FRET, ERα LBD, low estradiol. Estrogen receptor (Homo sapiens), P03372. TR-FRET ERalpha-LBD/SRC-Cy5 coactivator binding, 2 h; 100 = basal binding, no effect. coactivator binding (% of control), % at 25.6 µM. 1.3% of 86,000 active. AID 639, 2007; in the data active means activity above about 200%;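 further: binding measured in presence of low estradiol as agonist stimulus; 0% = peptide alone without receptor and 100% = receptor with peptide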
ERb coact inh – inhibitors of ERβ-SRC1 coactivator interaction, primary screen, biochemical, TR-FRET, ERβ LBD, SRC-1 peptide. inhibition, % at 25.6 µM. 1.3% of 86,000 active. TR-FRET ER-beta LBD / SRC1-Cy5 peptide binding; receptor agonist-loaded with 1 µM estradiol. Estrogen receptor beta (Homo sapiens), Q92731;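 active means compounds whose percent inhibition of the receptor-coactivator binding signal exceeds about 50% in the single-dose screen, limit read from the data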;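 further: 0% = receptor plus peptide wells without compound and 100% = peptide-only wells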
Target sequence (Q92731 whole entry, looked up, the tested form may be a part): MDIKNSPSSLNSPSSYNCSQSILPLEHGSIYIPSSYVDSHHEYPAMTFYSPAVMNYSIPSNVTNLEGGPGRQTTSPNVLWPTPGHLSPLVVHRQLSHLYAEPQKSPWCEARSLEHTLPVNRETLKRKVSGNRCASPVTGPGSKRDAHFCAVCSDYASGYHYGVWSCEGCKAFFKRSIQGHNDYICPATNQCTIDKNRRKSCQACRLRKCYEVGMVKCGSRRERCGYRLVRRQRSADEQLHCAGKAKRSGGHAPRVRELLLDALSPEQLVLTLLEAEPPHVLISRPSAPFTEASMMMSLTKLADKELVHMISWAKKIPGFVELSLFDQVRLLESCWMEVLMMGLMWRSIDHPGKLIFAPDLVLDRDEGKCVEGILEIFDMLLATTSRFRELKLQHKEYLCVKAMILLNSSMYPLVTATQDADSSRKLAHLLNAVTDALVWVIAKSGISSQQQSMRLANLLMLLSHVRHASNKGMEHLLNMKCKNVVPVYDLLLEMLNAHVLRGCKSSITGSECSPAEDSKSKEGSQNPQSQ
Active calls of the source: *; / = no result shown; [ ] = another dose, or the depositor's remark.

SMILES | Mac1 fbg enh | FAK blocker | ERa SRC1 inh | CD11b adhes inh | ERa coact pot | ERb coact inh
CCCCCN(C(=O)NC(=O)Nc1nncs1)S(C)(=O)=O | -3 | 1 | -5 | 17 | 103 | 0
CC1CCCCN1CC(=O)Nc1sc2c(c1C#N)CCC2 (stereo not given) | -2 | -2 | 46 | 4 | 73 | 53*
COc1ccc(-c2nn[nH]n2)cc1OC | -1 | -1 | -4 | -1 | 97 | 2
CCCCCSc1nc2c(cnn2-c2ccccc2)c(=O)[nH]1 | -4 | 2 | 45 | -10 | 283*[fluorescence artefact?] | 44
Clc1ccc(-c2nc(-c3ccccn3)no2)cc1Cl | -3 | 7 | 27 | 48 | 265* | 17
Cc1ccc(C)c(NC(=O)Cn2nc(C)c3ccccc3c2=O)c1 | 4 | / | 18 | -18 | 296*[fluorescence artefact?] | 3
Cc1cc(Cl)c(S(=O)(=O)Nc2ccc3c(c2)OCO3)cc1OCC(N)=O | -4 | 5 | 50* | -3 | 86 | 51*
CC(C)OC(=O)CCCNc1ccc([N+](=O)[O-])cc1[N+](=O)[O-] | 1 | / | / | 3 | / | /
CCCOC(=O)c1cc(-c2ccc(/C=C3/C(=O)N(C)C(=O)C(C#N)=C3C)o2)ccc1Cl | / | -1 | 83*[fluorescence artefact?] | / | 42 | 67*
COc1ccc(-n2c(SCC(=O)NCC3CCCO3)nc3ccccc32)cc1 (stereo not given) | -7 | 0 | 0 | -30 | 97 | 2
COc1ccc(N(Cc2cc3cccc(C)c3[nH]c2=O)S(C)(=O)=O)cc1 | 2 | 0 | 4 | -32 | 94 | -3
Nc1nc(-c2ccco2)c(-c2ccco2)s1 | 1 | 8 | 35 | -5 | 63 | 54*
CC1(C)Cc2c(ccc3ccccc23)C(c2cc3ccccc3oc2=O)=N1 | 0 | 3 | 60*[fluorescence artefact?] | -4 | 73 | 18
Clc1ccc(CCNc2ncnc3nc[nH]c23)cc1 | -9 | 12 | / | 60* | / | /
CC(C)(C)c1nc(N2CCN(C(=O)c3ccco3)CC2)c2nnn(Cc3ccccc3)c2n1 | / | -2 | -5 | / | 86 | -7
COc1ccc(-c2nn(-c3ccccc3)cc2/C=N/N2C(=O)CSC2=S)cc1 | 10 | -1 | -21 | 10 | 313*[fluorescence artefact?] | -1
O=C(O)CCC(=O)Nc1ccc(Cc2ccc(NC(=O)CCC(=O)O)cc2)cc1 | 1 | -2 | 2 | 7 | 115 | 0
C/C(=N\NC(=O)c1ccoc1C)c1cccnc1 | -2 | / | / | 7 | / | /
CCOC(=O)Cc1csc(NC(=O)CSc2nnnn2-c2ccc(C)cc2C)n1 | / | 0 | 2 | / | 114 | -9
O=c1oc2ccccc2cc1-c1nnc(-c2cccc(Br)c2)o1 | 2 | / | 76*[fluorescence artefact?] | 9 | 72 | 35
O=C(O)c1cc(-c2ccco2)nc2ccccc12 | -3 | / | 74* | -4 | 38 | 82*[fluorescence artefact?]
Cc1c(NC(=O)CSc2nccn2C)c(=O)n(-c2ccccc2)n1C | 0 | 0 | / | 7 | / | /
CCNc1cc2n(c(=O)n1)CCc1cc(OC)c(OC)cc1-2 | -1 | 3 | -8 | -11 | 98 | -2
CCOC(=O)c1sc(=NC(=O)c2cccc(OC)c2)n(C)c1C | -1 | -22 | 11 | -4 | 141 | 29
O=c1c2ccccc2sc2nc(C3CCCCC3)n(Cc3ccco3)c(=O)c12 | 48 | / | 46 | 28 | 222* | 38
SMILES | Mac1 fbg enh | FAK blocker | ERa SRC1 inh | CD11b adhes inh | ERa coact pot | ERb coact inh
CCOc1nnc(C)c2c(C)n(-c3cccc(OC)c3)nc12 | / | -3 | / | / | / | /
COc1ccc(/C=C2\SC(=NCc3ccccc3)NC2=O)cc1 | 7 | / | / | -10 | / | /
CC(C)(C)C(=O)CNS(=O)(=O)c1ccc(S(=O)(=O)NC2CCCC2)cc1 | 0 | -3 | 6 | -30 | 284*[fluorescence artefact?] | 2
Oc1ccc(CNc2ccccc2F)c2cccnc12 | -4 | 4 | 20 | -11 | 91 | 62*[fluorescence artefact?]
COc1ccccc1OCCCc1c(C)n[nH]c1C | -6 | -3 | 6 | 6 | 80 | 14
CC1Cc2ccccc2N1c1nc(C2CC2)nc2c1nnn2Cc1ccccc1 (stereo not given) | / | 4 | 8 | / | 166 | 20
C[C@@H](C(=O)Nc1ccccc1N1CCOCC1)N1C(=O)C2CC=CCC2C1=O (stereo not given in full) | 6 | 0 | -3 | 10 | 147 | -9
CCOC(=O)c1cnc2c(-c3ccccc3)c(C)nn2c1N | -3 | -2 | 0 | -7 | 117 | 11
CCc1nnc(NC(=O)CSc2nc3c(cc2C#N)CCCC3)s1 | 1 | -1 | -20 | -27 | 510*[fluorescence artefact?] | -10
COc1ccc2cc3cc(C(=O)NCCc4ccc(OC)c(OC)c4)oc3nc2c1 | / | 7 | 21 | / | 98 | 0
COc1ccc(C(=S)N2CCCCCC2)cc1 | / | 0 | -1 | / | 109 | -2
O=C(Nc1ccncc1)c1cc2ccccc2oc1=O | / | / | -16 | / | 87 | 9
COc1cc(NCCCCCCCN)c2ncccc2c1 | / | 16 | 78*[fluorescence artefact?] | / | 38 | 39
Cc1cnc(NC(=O)CSc2nc3ccccc3c(=O)[nH]2)s1 | / | -1 | -4 | / | 99 | -4
O=C(Nc1cccnc1)c1cc(-c2ccc3c(c2)OCO3)on1 | 3 | 1 | 29 | 13 | 405* | 17
CC(/C=C1\SC(=S)N(CCCC(=O)Nc2ccc(C(=O)O)c(O)c2)C1=O)=C\c1ccccc1 | 86* | / | / | 3 | / | /
O=C(CSc1nc2c([nH]c3ccccc32)c(=O)n1-c1cccc(Cl)c1)N1CCOCC1 | / | 14 | 91*[fluorescence artefact?] | / | 44 | 73*[fluorescence artefact?]
CC1(C)CC(=O)C(C=NCCCN2CCCC2=O)=C(O)C1 | 0 | -8 | 4 | -9 | 115 | -3
CCOC(=O)c1sc(NC(=O)c2ccc3ncsc3c2)nc1C | 53 | / | 23 | -40 | 473* | 29
Nc1c(C(=O)NCCN2CCOCC2)c2nc3ccccc3nc2n1-c1ccc2c(c1)OCO2 | 108 | / | 63*[fluorescence artefact?] | -8 | 73 | 39
CC(NC(=O)Nc1nnc(C(F)(F)F)s1)(C(F)(F)F)C(F)(F)F | -7 | -4 | -42 | 99* | 110 | 1
Cc1cccc2cc(CN(CC3CCCO3)C(=O)c3ccco3)c(=O)[nH]c12 (stereo not given) | -1 | -2 | -6 | -15 | 105 | -8
O=c1c2c3c(sc2nc2sc(C4CC4)nn12)CCCC3 | 4 | 0 | 11 | -21 | 234* | 12
